proKLK7 act: activates the human kallikrein-7 zymogen. P49862. purified proKLK7, EDANS-DABCYL substrate fluorescence; 100% is mature enzyme control, 0% vehicle. activation, % at 7 µM. hit rate 0.9% among 370,000. AID 652039;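 active means activation above the mean of all tested compounds plus 3 SD, computed per campaign excluding outliers beyond control limits, cut at about 13% in these data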
Target sequence (P49862 whole entry, looked up): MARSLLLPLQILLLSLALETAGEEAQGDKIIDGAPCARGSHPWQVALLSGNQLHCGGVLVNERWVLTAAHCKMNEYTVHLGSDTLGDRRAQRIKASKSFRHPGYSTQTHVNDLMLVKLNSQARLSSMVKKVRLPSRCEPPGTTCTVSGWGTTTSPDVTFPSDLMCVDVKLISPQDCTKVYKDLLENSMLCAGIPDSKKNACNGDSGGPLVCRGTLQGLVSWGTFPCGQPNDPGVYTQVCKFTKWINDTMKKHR
SMARCA2 activ: SMARCA2 function activation, primary screen; AID 652017; MG213 cells, MMTV-luciferase reporter, dexamethasone, overnight; activation, % at 9.1 µM; hit rate 1% among 370,000; in the data active means activation above about 7.8%
bovine MsrA act: activates bovine MsrA enzyme. activation, % at 10.6 µM. hit rate 0.3% among 360,000. AID 602163. purified bovine MsrA, absorbance read-out; in the data active means activation above about 7.5%
MsrA inh: inhibitors of bovine MsrA; AID 651718; hit rate 0.75% among 360,000; purified bovine MsrA, absorbance read-out; inhibition, % at 15.5 µM; in the data active means inhibition above about 4.5%
SMARCA2 act conf: SMARCA2 activation, confirmation screen; shares compounds with SMARCA2 activ; MG213 cells, MMTV-luciferase with dexamethasone, luminescence, overnight; MG213 cells expressing E1A, Rb sequestered; DMSO wells 0%, reference activator 100%; activation, % at 9.1 µM; hit rate 30% among 3,500;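 active means activation above its plate's cutoff, the mean activation of tested wells plus 3 SD, cut at about 7.9% in these data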
VP16 Luc act: counter-screen for SMARCA2 activators: GAL4-VP16 luciferase reporter activation; shares compounds with SMARCA2 activ; HEK293 GAL4-VP16 pG5luc reporter, luciferase luminescence; scaled: DMSO wells 0%, SAHA wells 100%; activation, % at 9.1 µM; hit rate 41% among 3,500; AID 686939;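 active means activation above the solvent-only control well mean plus 3 SD, averaged across control plates, cut at about 5.2% in these data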
proKLK7 act conf: proKLK7 activation, confirmation; purified proKLK7, EDANS-DABCYL substrate fluorescence; scaled: vehicle 0, mature enzyme 100; hit rate 68% among 3,200; shares compounds with proKLK7 act; activation, % at 7 µM;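 active means activation, as change over the incubation, above the mean of all tested compounds plus 3 SD, cut at about 13% in these data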
EDANS interfere: counter-screen for kallikrein-7 activators: EDANS-DABCYL optical interference | activation, % at 7 µM | EDANS-DABCYL substrate fluorescence interference, no enzyme, 4 h; solvent 0%, active enzyme control 100% | shares compounds with proKLK7 act | hit rate 80% among 3,200;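 active means activation above the all-compound mean plus 3 SD, ignoring values outside control-based bounds, cut at about 4.8% in these data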;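 further: value is the 4 h activation minus the activation read at time zero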
K7 EDANS ctr: EDANS fluorescence interference in dose response, no enzyme; EC50, µM; hit rate 20% among 250; EDANS-DABCYL peptide fluorescence interference; shares compounds with proKLK7 act; AID 720493;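 active means compounds that raise the fluorescence signal in this interference counterscreen, with EC50 at or below 10 µM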;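 further: intact quenched peptide substrate alone read at 355 nm excitation and 520 nm emission; signal is fluorescence gain from T0 to T4 after four hours at room temperature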
Each line names hits and unclear results; the compound was inactive in the other large screens (follow-up assays come after a bar, where shown). This is a sample that favours compounds with a hit; in the whole collection about 2.8% have one here.

CN1CCCN(C(=O)CNC(=O)c2ccc(Cl)cc2Cl)CC1	none
COC(=O)c1c(N)c2ccccc2[nH]c1=O	none
CCCn1c(=NC(=O)c2ccco2)c(C(=O)OCC)cc2c(=O)n3ccccc3nc21	proKLK7 act 89, SMARCA2 activ 13 | SMARCA2 act conf inactive | VP16 Luc act inactive | proKLK7 act conf 35 | EDANS interfere 35
Cc1ccc(-c2nnc(SCC(=O)Nc3ccc(-c4nc5ccc(C)cc5s4)cc3)n2Cc2ccco2)cc1	proKLK7 act 104 (no result: bovine MsrA act, MsrA inh) | proKLK7 act conf 94 | EDANS interfere 116
CCCCN1C[C@H](CO)Oc2cccc(F)c2S1(=O)=O	none
Cc1ccc(C#N)c(SCC(=O)Nc2nccs2)n1	proKLK7 act 130, SMARCA2 activ 14 | SMARCA2 act conf inactive | VP16 Luc act inactive | proKLK7 act conf 209 | EDANS interfere 182
CN1CCCC1CCNc1ccc2c(=O)c3ccccc3oc2c1 (stereo not given)	proKLK7 act 76, SMARCA2 activ 11 | SMARCA2 act conf 14 | VP16 Luc act 8.9 | proKLK7 act conf 72 | EDANS interfere 80
c1ccc(C2Nc3ccccc3-c3nc4ccccc4n32)nc1 (stereo not given)	proKLK7 act 36, SMARCA2 activ 10 | SMARCA2 act conf inactive | VP16 Luc act inactive | proKLK7 act conf 14 | EDANS interfere 16
CN(C(=O)c1cc2c(=O)n3ccccc3nc2n1C)C1CCCCC1	proKLK7 act 69, SMARCA2 activ 8.0 | SMARCA2 act conf inactive | VP16 Luc act 14 | proKLK7 act conf 74 | EDANS interfere 81
C/C(=N\Nc1nccnc1Cl)c1ccc(O)cc1	none
COc1ccc(-c2cc(-c3ccccc3)n3ncnc3n2)cc1	proKLK7 act 30 | proKLK7 act conf 25 | EDANS interfere inactive
O=C1Nc2ccccc2/C1=C/c1cnc(-c2ccccc2)[nH]1	proKLK7 act 20, SMARCA2 activ 18 | SMARCA2 act conf 13 | VP16 Luc act 11 | proKLK7 act conf 40 | EDANS interfere 54
CN1CCC[C@H]1CCNc1ccc2c(=O)c3ccccc3n(C)c2c1	proKLK7 act 49, SMARCA2 activ 27 | SMARCA2 act conf 53 | VP16 Luc act 8.6 | proKLK7 act conf 84 | EDANS interfere 80
COCCN(C(=O)CSc1nnc(-c2cccc(F)c2)n1N)c1c(N)n(CC(C)C)c(=O)[nH]c1=O	none
C/C(N)=C(/C#N)C(=O)CSc1nnc(SCc2ccc(Cl)cc2)s1	none
CC(=O)N/C(=N/c1nc(C)cc(C)n1)Nc1ccc(C)cc1Cl	none
COc1ccc2cc3cc(C(=O)NC(C)C)oc3nc2c1	proKLK7 act 35, SMARCA2 activ 9.1 | SMARCA2 act conf inactive | VP16 Luc act inactive | proKLK7 act conf 78 | EDANS interfere 83
COc1ccc2oc(-c3ccncc3)cc(=O)c2c1	proKLK7 act 21, SMARCA2 activ 8.7 | SMARCA2 act conf 13 | VP16 Luc act 6.5 | proKLK7 act conf 37 | EDANS interfere 33
CCN(CC)C(=O)[C@H]1C[C@H](CC(=O)NC(C)(C)C)C(=O)N2CCc3c([nH]c4cc(-c5ccco5)ccc34)[C@]12C	proKLK7 act 109.3 | proKLK7 act conf 56.7 | EDANS interfere 64.6
Cc1onc(-c2c(F)cccc2Cl)c1C(=O)OCC(=O)N(C)c1ccccc1	none
COc1ccc2nc3ccccc3[n+]([O-])c2c1	proKLK7 act 27, SMARCA2 activ 8.4 | SMARCA2 act conf inactive | VP16 Luc act 6.2 | proKLK7 act conf 32 | EDANS interfere 34
Cc1cc(=O)[nH]c2cc(O)ccc12	none
O=C(O)c1cccc(NS(=O)(=O)c2ccc(C3CCCCC3)cc2)c1	none (no result: proKLK7 act, SMARCA2 activ, MsrA inh)
NCCc1nnc(SCc2ccc(F)cc2)o1	none
Cc1cccc(N2CCN(C(C(=O)NCc3ccccc3)c3ccc(F)cc3)CC2)c1C (stereo not given)	none (no result: bovine MsrA act)
COc1ccc(-c2cc3ccc(O)cc3oc2=O)cc1OC	proKLK7 act 42, SMARCA2 activ 8.5 | SMARCA2 act conf inactive | VP16 Luc act inactive | proKLK7 act conf 71 | EDANS interfere 71
COc1ccc2nc3cc(Cl)ccc3c(Nc3ccc(O)c(CN4CCN(C)CC4)c3)c2c1	proKLK7 act 22, SMARCA2 activ 20 | SMARCA2 act conf 91 | VP16 Luc act inactive | proKLK7 act conf 32 | EDANS interfere 22 | K7 EDANS ctr inactive
CCOC(=O)c1[nH]c2cc3c(cc2c1NC(=O)CN1CCN(CCO)CC1)OCO3	proKLK7 act 49 | proKLK7 act conf 26 | EDANS interfere 29
Cc1cc(OC(=O)c2ccco2)c2c(C)cc(=O)oc2c1	none
O=C1CC(O)(C(F)F)Oc2ccc3ccccc3c21 (stereo not given)	proKLK7 act 47 | proKLK7 act conf inactive | EDANS interfere inactive
CCCCN(C)CCn1c(=S)[nH]c2ccc(N3CCOCC3)cc2c1=O	proKLK7 act 68, SMARCA2 activ 9.7 | SMARCA2 act conf inactive | VP16 Luc act inactive | proKLK7 act conf inactive | EDANS interfere inactive
COc1ccccc1-c1nnc2n1N=C(c1ccc3c(c1)OCO3)CS2	none (no result: bovine MsrA act, MsrA inh)
Cc1ccc(NC(=O)COC(=O)c2ccccc2Nc2ccccc2)cc1	none
Clc1cccc(CNc2ccn3nc(-c4ccccc4Cl)cc3n2)c1	none
COC(=O)c1cc(-c2cccc(C#N)c2)c(=O)n2c1CCC2	none (no result: bovine MsrA act, MsrA inh)
CC(=O)Oc1ccc2c(=O)c(-c3ccccc3)coc2c1	proKLK7 act 90, SMARCA2 activ 10 | SMARCA2 act conf inactive | VP16 Luc act 5.6 | proKLK7 act conf 274 | EDANS interfere 247
Cn1c2ccccc2c(=O)c2cc(NCCCN3CCOCC3)ccc21	proKLK7 act 75, SMARCA2 activ 15 | SMARCA2 act conf 18 | VP16 Luc act 8.7 | proKLK7 act conf 70 | EDANS interfere 76
O=[N+]([O-])c1cc(Cl)ccc1Nc1ccccc1	none (no result: proKLK7 act, SMARCA2 activ, MsrA inh)
CC(=O)Oc1ccc2c(C)cc(=O)[nH]c2c1	proKLK7 act 179.5 | proKLK7 act conf 343.2 | EDANS interfere 302.4
O=C1CCN2C=Nc3cccc4ccc1c2c34	proKLK7 act 56 | proKLK7 act conf 68 | EDANS interfere 66
O=C(CN1C(=O)NC2(CCCCCC2)C1=O)c1ccc(F)cc1	none
